Data: the supplement of paper PMC10681739

Tests used:
ETS1 [1] = biological target: T1, ETS1 (UniProt P14921); experiment: ETS1 binding intensity (PBM fluorescence), ETS1 alone (arbitrary fluorescence units); higher = stronger binding; details: ETS1 concentration 1 nM; RUNX1 concentration 0 nM
T1 sequence: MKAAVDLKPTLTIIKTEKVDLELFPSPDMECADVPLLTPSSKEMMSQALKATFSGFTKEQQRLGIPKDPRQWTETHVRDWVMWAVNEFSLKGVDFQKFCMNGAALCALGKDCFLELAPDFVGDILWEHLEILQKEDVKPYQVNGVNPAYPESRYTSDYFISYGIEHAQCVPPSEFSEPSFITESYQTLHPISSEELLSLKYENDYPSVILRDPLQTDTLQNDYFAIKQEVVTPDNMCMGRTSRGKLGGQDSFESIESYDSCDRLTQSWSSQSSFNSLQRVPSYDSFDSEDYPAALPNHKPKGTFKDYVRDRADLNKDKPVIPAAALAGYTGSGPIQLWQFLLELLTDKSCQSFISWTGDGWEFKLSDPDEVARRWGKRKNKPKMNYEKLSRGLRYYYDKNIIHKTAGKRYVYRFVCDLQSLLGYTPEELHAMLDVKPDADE

RUNX1 [2] = biological target: RUNX1 (UniProt Q01196); experiment: RUNX1 binding intensity (PBM fluorescence), RUNX1 alone (arbitrary fluorescence units); higher = stronger binding; details: RUNX1 concentration 2 nM; ETS1 concentration 0 nM
RUNX1, sequence (Q01196 whole entry): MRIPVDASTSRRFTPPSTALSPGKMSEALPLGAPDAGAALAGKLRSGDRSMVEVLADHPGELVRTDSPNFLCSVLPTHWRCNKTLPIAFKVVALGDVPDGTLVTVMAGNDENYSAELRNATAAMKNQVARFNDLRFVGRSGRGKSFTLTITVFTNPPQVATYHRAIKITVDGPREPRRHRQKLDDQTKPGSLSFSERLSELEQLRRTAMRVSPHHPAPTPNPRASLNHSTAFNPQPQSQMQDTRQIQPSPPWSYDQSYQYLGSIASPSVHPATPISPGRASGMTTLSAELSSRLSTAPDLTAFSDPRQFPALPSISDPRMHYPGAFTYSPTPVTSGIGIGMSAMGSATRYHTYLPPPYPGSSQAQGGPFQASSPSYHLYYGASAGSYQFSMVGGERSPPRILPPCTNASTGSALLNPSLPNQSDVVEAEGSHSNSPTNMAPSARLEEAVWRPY
Method: (§1)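 Cooperative gcPBM on 36-bp genomic probes with neighbouring ETS1 and RUNX1 sites. Recombinant human RUNX1 (2 nM) was incubated alone or with ETS1 (25 nM) and detected with anti-RUNX1 antibody plus Alexa488 secondary. Values are medians over 4 replicate spots; the RUNX1+ETS1 data were normalised to the RUNX1-only data. The probes sit in constant array flanks that are not printed.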

ETS1 [3] = biological target: T1, ETS1; experiment: ETS1 binding intensity (PBM fluorescence) in presence of RUNX1, normalised to ETS1-only experiment (arbitrary fluorescence units); higher = stronger binding; details: ETS1 concentration 1 nM; RUNX1 concentration 25 nM
RUNX1 [4] = biological target: RUNX1 (UniProt Q01196); experiment: RUNX1 binding intensity (PBM fluorescence) in presence of ETS1, normalised to RUNX1-only experiment (arbitrary fluorescence units); higher = stronger binding; details: RUNX1 concentration 2 nM; ETS1 concentration 25 nM
Method: as §1
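Wherever RUNX1 binding intensity (PBM fluorescence) in presence of ETS1, normalised to RUNX1-only experiment is given: Full-length recombinant human ETS1 or RUNX1 bound to double-stranded 36-bp genomic probes on microarrays, detected by protein-specific primary antibody and Alexa488 secondary, spot fluorescence as median of four replicate spots.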
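Wherever RUNX1 binding intensity (PBM fluorescence), RUNX1 alone is given: Full-length recombinant human RUNX1 bound to double-stranded 36-bp genomic probes on a high-density microarray, scored as Alexa488 fluorescence per spot via anti-RUNX1 antibody, median of four replicate spots.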

## CTCTGCTTCCTGTCTTTGAATGCCTCTGTGGTTTTC
ETS1 [1]
  ETS1 binding intensity: 675
RUNX1 [2]
  RUNX1 binding intensity: 2080
ETS1 [3]
  ETS1 binding intensity: 2540
RUNX1 [4]
  RUNX1 binding intensity: 4320

## GCTCCCTGGACAGGATGTGGTGCCGAGTAAACAGCT
ETS1 [1]
  ETS1 binding intensity: 4470
RUNX1 [2]
  RUNX1 binding intensity: 645
ETS1 [3]
  ETS1 binding intensity: 5380
RUNX1 [4]
  RUNX1 binding intensity: 1410

## GACAGGAAGCCCGCGGCAGCCTCCGTGGTTGCAGAT
ETS1 [1]
  ETS1 binding intensity: 562
RUNX1 [2]
  RUNX1 binding intensity: 773
ETS1 [3]
  ETS1 binding intensity: 687
RUNX1 [4]
  RUNX1 binding intensity: 1090

## TACCTACAGGAAATGAGACACACCGCAGGCCGATCC
ETS1 [1]
  ETS1 binding intensity: 2130
RUNX1 [2]
  RUNX1 binding intensity: 868
ETS1 [3]
  ETS1 binding intensity: 7670
RUNX1 [4]
  RUNX1 binding intensity: 1770

## TCTCCTTTCAGGAAGCTGCACCCAAACCACCCTCAG
ETS1 [1]
  ETS1 binding intensity: 606
RUNX1 [2]
  RUNX1 binding intensity: 996
ETS1 [3]
  ETS1 binding intensity: 610
RUNX1 [4]
  RUNX1 binding intensity: 949

## ACTACAACTTCCGACTTGCATCACTGCGGTGGCGCT
ETS1 [1]
  ETS1 binding intensity: 425
RUNX1 [2]
  RUNX1 binding intensity: 942
ETS1 [3]
  ETS1 binding intensity: 573
RUNX1 [4]
  RUNX1 binding intensity: 1830

## CCCTCACCCCAGCTTTCCTGTGGTTAACCAAACCCC
ETS1 [1]
  ETS1 binding intensity: 518
RUNX1 [2]
  RUNX1 binding intensity: 7290
ETS1 [3]
  ETS1 binding intensity: 822
RUNX1 [4]
  RUNX1 binding intensity: 9960

## GCGGCTGAGAACACAGGATGTGGCTTTTGGCAGATG
ETS1 [1]
  ETS1 binding intensity: 6080
RUNX1 [2]
  RUNX1 binding intensity: 674
ETS1 [3]
  ETS1 binding intensity: 12800
RUNX1 [4]
  RUNX1 binding intensity: 1680

## CCCCACATCCGGGGGCCGGGGCCGGGCTGTGGGCTT
ETS1 [1]
  ETS1 binding intensity: 524
RUNX1 [2]
  RUNX1 binding intensity: 739
ETS1 [3]
  ETS1 binding intensity: 516
RUNX1 [4]
  RUNX1 binding intensity: 2140

## AGGCCCGGATACCCGCCCCCAAAACCGCGTCCACAA
ETS1 [1]
  ETS1 binding intensity: 523
RUNX1 [2]
  RUNX1 binding intensity: 1040
ETS1 [3]
  ETS1 binding intensity: 1050
RUNX1 [4]
  RUNX1 binding intensity: 1090

## CTTACCTACAGTTCCGCTTGCTGTGGTTTCAGTTAC
ETS1 [1]
  ETS1 binding intensity: 403
RUNX1 [2]
  RUNX1 binding intensity: 1040
ETS1 [3]
  ETS1 binding intensity: 843
RUNX1 [4]
  RUNX1 binding intensity: 2060

## CGGGAACACCCACTTCCGCCACAGACCTGCTCAAAA
ETS1 [1]
  ETS1 binding intensity: 1400
RUNX1 [2]
  RUNX1 binding intensity: 1090
ETS1 [3]
  ETS1 binding intensity: 1380
RUNX1 [4]
  RUNX1 binding intensity: 3820

## CACCCATAGCACCCCGGAAACCACCTCCACCACCTG
ETS1 [1]
  ETS1 binding intensity: 1890
RUNX1 [2]
  RUNX1 binding intensity: 1390
ETS1 [3]
  ETS1 binding intensity: 2240
RUNX1 [4]
  RUNX1 binding intensity: 2020

## CCGATGGCGGCGGAACTGTGGTCAGGGCTGCCCTGA
ETS1 [1]
  ETS1 binding intensity: 365
RUNX1 [2]
  RUNX1 binding intensity: 825
ETS1 [3]
  ETS1 binding intensity: 510
RUNX1 [4]
  RUNX1 binding intensity: 921
